Compounds with a hit are over-represented: about 2.4% of the library has one in this group of screens.
M1 ag = human M1 muscarinic receptor agonists, primary screen, Fluo-8 calcium fluorescence, CHO-K1 cells, HTS. 360,000 tested, 0.33% active. CHO-K1 hM1, agonist mode; 0% DMSO, 100% acetylcholine EC100. Muscarinic acetylcholine receptor M1 (Homo sapiens), P11229. activation, % at 3 µM;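 active = activation above the run's mean compound activation plus 3 SD, cut at about 16% in these data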;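 note: peak over basal fluorescence ratio within a 140 s kinetic read after compound addition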
Target sequence (P11229 whole entry, looked up): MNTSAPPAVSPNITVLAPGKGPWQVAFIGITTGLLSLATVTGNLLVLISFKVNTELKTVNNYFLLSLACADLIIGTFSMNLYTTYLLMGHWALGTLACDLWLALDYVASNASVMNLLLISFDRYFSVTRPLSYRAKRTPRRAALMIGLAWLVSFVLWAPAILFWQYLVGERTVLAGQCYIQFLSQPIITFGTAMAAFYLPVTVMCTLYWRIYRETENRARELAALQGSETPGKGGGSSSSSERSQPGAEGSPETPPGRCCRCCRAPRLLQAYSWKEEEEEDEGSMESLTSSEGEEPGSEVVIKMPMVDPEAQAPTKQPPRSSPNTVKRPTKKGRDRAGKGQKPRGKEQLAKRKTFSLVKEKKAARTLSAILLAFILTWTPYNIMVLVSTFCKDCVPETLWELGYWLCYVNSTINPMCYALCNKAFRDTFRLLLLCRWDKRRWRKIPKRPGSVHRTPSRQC
CHO-K1 Ca antag = M1 antagonist counterscreen hit in parental CHO-K1 cells. inhibition, % at 3 µM. 360,000 tested, 0.6% active. ATP-induced calcium, Fluo-8 fluorescence;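 active = inhibition above a per-plate cutoff, the plate's mean sample inhibition plus 3 SD, cut at about 24% in these data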;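 note: 0% = DMSO plus EC80 ATP and 100% = DMSO alone without ATP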
M1 ag parental = counter-screen for M1 agonists: effect in parental CHO-K1 cells; Fluo-8 calcium fluorescence; scaled to maximal ATP response, vehicle zero; activation, % at 3 µM; 360,000 tested, 0.48% active; AID 602248, 2012; in the data active = activation above about 15%;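 note: untransfected CHO-K1 host cells lacking M1 receptor as counterscreen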
M1 antag = human M1 muscarinic receptor antagonists, primary screen, CHO-K1 cells, Fluo-8 calcium fluorescence, 1536-well. Muscarinic acetylcholine receptor M1 (Homo sapiens), P11229. CHO-K1 hM1, ACh EC80 antagonist. inhibition, % at 3 µM. 360,000 tested, 1.3% active. AID 588852, 2011;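 active = percent inhibition above its own plate's cutoff, namely the mean of that plate's compound wells plus 3 SD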;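 note: peak over basal fluorescence ratio during 140 s after agonist addition; 0% = ACh EC80 plus DMSO and 100% = DMSO alone without agonist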
M1 PAM = human M1 muscarinic receptor positive allosteric modulators, primary screen, CHO-K1 cells, Fluo-8 calcium fluorescence, 1536-well; Muscarinic acetylcholine receptor M1 (Homo sapiens), P11229; CHO-K1 hM1, ACh EC20; 0% = ACh EC20, 100% = maximal ACh; activation, % at 3 µM; 360,000 tested, 0.088% active; AID 588819, 2011; in the data active = activation above about 19%, passing the limit was not always enough
M1 PAM parental = nonselective calcium activators in parental CHO-K1 cells, primary screen, counter-screen for M1 PAM project, cell-based, Fluo-8 calcium fluorescence, full deck, 1536-well; ATP EC20; 0% at ATP EC20, 100% at ATP max; activation, % at 3 µM; 360,000 tested, 0.02% active;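 active = activation above the run cutoff, the mean activation of all test compounds plus 3 SD, cut at about 40% in these data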;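 note: peak over basal fluorescence ratio in a 140 s read after ATP addition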
An asterisk follows results filed as active.

Results for Cc1cccnc1C(NC(=O)C1CCN(Cc2ccccc2)CC1)c1ccc(F)cc1 (stereo not given) ?
M1 ag: -3; CHO-K1 Ca antag: -12; M1 ag parental: 0; M1 antag: -7; M1 PAM: 0; M1 PAM parental: 21

How did CC1=CC(C)(C)N(C(=O)CNC2CCCC2)c2cc(C)ccc21 do in these assays?
M1 ag: -7; CHO-K1 Ca antag: -16; M1 ag parental: 0; M1 antag: 99*; M1 PAM: -23; M1 PAM parental: 9

How did Cc1ccc(C)c(N2N=C(C(=O)OCc3nnc(-c4ccccc4Br)o3)CCC2=O)c1 do in these assays?
M1 ag: 1; CHO-K1 Ca antag: -12; M1 ag parental: 1; M1 antag: -14; M1 PAM: 6; M1 PAM parental: 15

What do the screens show for `COC(=O)c1ccc(CN2C(=O)NC(Cc3c[nH]c4ccccc34)C2=O)cc1` (stereo not given)?
M1 ag: 1; CHO-K1 Ca antag: 0; M1 ag parental: 15*; M1 antag: 8; M1 PAM: -5; M1 PAM parental: -5

How did Cc1ccc(S(=O)(=O)CC(c2ccccc2)N2CCOCC2)cc1 (stereo not given) do in these assays?
M1 ag: -2; CHO-K1 Ca antag: 4; M1 ag parental: 0; M1 antag: -10; M1 PAM: 4; M1 PAM parental: -1

Results for CN(Cc1ccc(OC(F)F)cc1)C(=O)c1cccc(S(=O)(=O)N2CCN(Cc3ccccc3)CC2)c1 ?
M1 ag: -3; CHO-K1 Ca antag: 12; M1 ag parental: 11; M1 antag: 33*; M1 PAM: -14; M1 PAM parental: -7

How did c1ccc2c(c1)[nH]c1ccncc12 do in these assays?
M1 ag: 18*; CHO-K1 Ca antag: -12; M1 ag parental: 1; M1 antag: -3; M1 PAM: 1; M1 PAM parental: 16

Results for O=C(CCn1c(=O)c2sccc2n(CC(=O)OCc2ccccc2)c1=O)NCc1ccco1 ?
M1 ag: -6; CHO-K1 Ca antag: 2; M1 ag parental: 6; M1 antag: 17; M1 PAM: -7; M1 PAM parental: 7

What do the screens show for `COC(=O)C(CC(=O)c1ccc(Br)cc1)n1nc(C)cc1C` (stereo not given)?
M1 ag: -8; CHO-K1 Ca antag: -4; M1 ag parental: 1; M1 antag: 21; M1 PAM: -20; M1 PAM parental: -3

Results for Cc1ccc(N2C(=O)C(CN3CCCC3)C2c2ccccc2)cc1 (stereo not given) ?
M1 ag: -16; CHO-K1 Ca antag: -5; M1 ag parental: 1; M1 antag: 25*; M1 PAM: -37; M1 PAM parental: -5

Results for CC(=O)Nc1ccc(/C=N/N2C(=O)NC(C)(c3ccc(OC(F)F)cc3)C2=O)cc1 (stereo not given) ?
M1 ag: 27*; CHO-K1 Ca antag: -10; M1 ag parental: 6; M1 antag: 12; M1 PAM: -1; M1 PAM parental: 11

Results for COC(=O)c1ccc(CN2CCCCC2)cc1 ?
M1 ag: 27*; CHO-K1 Ca antag: -10; M1 ag parental: 0; M1 antag: 26; M1 PAM: -9; M1 PAM parental: 15

Results for CC12CCC(=O)C=C1CCC1C2C(O)CC2(C)C1CCC2(O)C(=O)COC(=O)CCC1CCCC1 (stereo not given) ?
M1 ag: -11; CHO-K1 Ca antag: 0; M1 ag parental: 3; M1 antag: 41*; M1 PAM: -31; M1 PAM parental: 10

What do the screens show for `CCC(C)N1CCN(S(=O)(=O)c2ccc3ccccc3c2)CC1` (stereo not given)?
M1 ag: -8; CHO-K1 Ca antag: 3; M1 ag parental: -1; M1 antag: -3; M1 PAM: 2; M1 PAM parental: 8

What do the screens show for `CN(C)S(=O)(=O)c1cccc(NC(=O)c2cccc(S(=O)(=O)N3CCc4ccccc43)c2)c1`?
M1 ag: -4; CHO-K1 Ca antag: 1; M1 ag parental: 9; M1 antag: 34*; M1 PAM: -19; M1 PAM parental: 0

What do the screens show for `CCc1cccc(NC(=O)c2ccc(Cn3nc(C)cc3C)o2)c1`?
M1 ag: -9; CHO-K1 Ca antag: 24*; M1 ag parental: 0; M1 antag: -12; M1 PAM: 8; M1 PAM parental: -12

Results for Cc1cc(/C=C2/C(=O)N(C)C(=S)N2C)ccc1N1CCCC1 ?
M1 ag: -2; CHO-K1 Ca antag: 8; M1 ag parental: 3; M1 antag: 12; M1 PAM: -11; M1 PAM parental: -11

How did CCN(CC(=O)Nc1c(F)cccc1F)C(=O)c1ccc2ncsc2c1 do in these assays?
M1 ag: 2; CHO-K1 Ca antag: 10; M1 ag parental: 7; M1 antag: -7; M1 PAM: 7; M1 PAM parental: 14

Results for O=C(Nc1cccc(S(=O)(=O)N2CCCCC2)c1)c1ccccc1NS(=O)(=O)c1ccc(F)cc1 ?
M1 ag: 1; CHO-K1 Ca antag: 23; M1 ag parental: 11; M1 antag: 15; M1 PAM: -4; M1 PAM parental: -2

What do the screens show for `C[C@@H](NC(=O)[C@@H]1Cc2ccccc2CN1)C(=O)Nc1ccc2c(c1)OCO2`?
M1 ag: -15; CHO-K1 Ca antag: 5; M1 ag parental: -1; M1 antag: -7; M1 PAM: -1; M1 PAM parental: -7

How did CC1(C(=O)OCC(=O)NC(=O)NCc2ccccc2)CC1(Cl)Cl (stereo not given) do in these assays?
M1 ag: -6; CHO-K1 Ca antag: -10; M1 ag parental: 15*; M1 antag: -4; M1 PAM: 8; M1 PAM parental: 19

How did CC1c2cc3c(cc2CCN1C(=O)c1ccc(C(F)(F)F)cc1)OCCCO3 (stereo not given) do in these assays?
M1 ag: -5; CHO-K1 Ca antag: -18; M1 ag parental: 4; M1 antag: 34*; M1 PAM: -23; M1 PAM parental: -10

What do the screens show for `CCN(CC)CCCCN1c2ccccc2Sc2ccccc21`?
M1 ag: -7; CHO-K1 Ca antag: -3; M1 ag parental: 13; M1 antag: 101*; M1 PAM: -27; M1 PAM parental: -7

What do the screens show for `CN(C)c1ccc(/C=C/C(=O)c2ccc(O)cc2)cc1`?
M1 ag: 53*; CHO-K1 Ca antag: 25*; M1 ag parental: 53*; M1 antag: 30; M1 PAM: -18; M1 PAM parental: -7

How did COc1c(Cl)cnn(-c2ccccc2)c1=O do in these assays?
M1 ag: 0; CHO-K1 Ca antag: 2; M1 ag parental: 0; M1 antag: 4; M1 PAM: 3; M1 PAM parental: 12

How did CCOC(=O)N1CCC(NC(=O)C2CCN(S(=O)(=O)c3ccc4c(c3)oc(=O)n4C)CC2)CC1 do in these assays?
M1 ag: -5; CHO-K1 Ca antag: -3; M1 ag parental: 1; M1 antag: 2; M1 PAM: 2; M1 PAM parental: 2

Bioassay records (PubChem)
